Several values for one entry are separate records, joined by “and”; a condition that tells them apart may be missing. Equal values may be shown once. Results filed as inconclusive are left out. Activity calls are given as the source filed them. Calls follow the shape of the dose curve; as a rule, active = well fitted inhibition curve with a large enough effect; inconclusive = small, poorly fitted or top-dose-only effect; inactive = no such curve, though single readings can be large or run the other way.
Potency is read from the fitted curve at half-maximal effect.

Furin (Homo sapiens), sequence (P09958 whole entry, looked up): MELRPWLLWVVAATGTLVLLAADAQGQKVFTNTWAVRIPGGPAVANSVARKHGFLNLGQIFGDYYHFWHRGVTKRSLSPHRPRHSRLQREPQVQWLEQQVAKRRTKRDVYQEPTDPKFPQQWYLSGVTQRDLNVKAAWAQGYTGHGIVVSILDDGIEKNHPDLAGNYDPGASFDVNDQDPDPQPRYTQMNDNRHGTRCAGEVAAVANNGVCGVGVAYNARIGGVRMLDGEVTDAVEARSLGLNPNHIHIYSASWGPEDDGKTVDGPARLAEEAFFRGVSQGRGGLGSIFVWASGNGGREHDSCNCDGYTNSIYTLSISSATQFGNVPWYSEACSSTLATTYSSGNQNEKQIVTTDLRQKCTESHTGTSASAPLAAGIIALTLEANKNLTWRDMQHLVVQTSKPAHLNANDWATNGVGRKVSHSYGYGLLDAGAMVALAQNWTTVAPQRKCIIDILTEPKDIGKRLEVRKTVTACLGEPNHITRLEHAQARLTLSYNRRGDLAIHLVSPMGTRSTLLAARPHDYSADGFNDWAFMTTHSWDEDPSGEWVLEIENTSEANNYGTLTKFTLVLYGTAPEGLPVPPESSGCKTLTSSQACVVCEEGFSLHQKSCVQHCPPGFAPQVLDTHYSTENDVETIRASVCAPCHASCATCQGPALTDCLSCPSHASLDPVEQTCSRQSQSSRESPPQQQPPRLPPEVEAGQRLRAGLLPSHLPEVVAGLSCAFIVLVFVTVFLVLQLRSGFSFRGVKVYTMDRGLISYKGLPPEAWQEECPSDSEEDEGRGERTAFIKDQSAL

The assay deals with Furin (Homo sapiens) (UniProt P09958). As to the kind of experiment: Furin counterscreen qHTS for Zika virus inhibitors (AID 1347149). Also: nearly all actives have a fitted effect of over 70% in size. To be noted: furin enzymatic counterscreen, fluorogenic substrate; series mostly up to 57.5 µM. In a few lines:
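Fluorogenic cleavage of BOC-RVRR-AMC (2 microM final, Km ~15 µM) was monitored (ex 340, em 450 nm) at 37C after 15 min RT preincubation of 5 nM furin with compounds in HEPES pH 7.0 buffer with CaCl2 and Triton X-100. Percent inhibition was fitted to a 4-parameter Hill curve.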
A general note: Counterscreens check selectivity or assay interference.
For `CC(C)(C)C(=O)Oc1ccc(S(=O)(=O)Nc2ccccc2C(=O)NCC(=O)O)cc1`, the Potency entry was “inactive”.

As to `Cc1cnc(C(=O)NCCc2ccc(S(=O)(=O)NC(=O)NC3CCCCC3)cc2)cn1`, the Potency result is “inactive”. Take `CC1COc2c(N3CCN(C)CC3)c(F)cc3c(=O)c(C(=O)O)cn1c23` (centres undefined): the Potency was 24.1 µM (active) and 27.1 µM (active).

In the case of `Cc1ccccc1N1C(=O)c2cc(S(N)(=O)=O)c(Cl)cc2NC1C` (centres undefined), the Potency was 27 µM (active). The result for `O=C(Nc1ccc([N+](=O)[O-])cc1Cl)c1cc(Cl)ccc1O` reads “inactive”. With `O=C1Cc2cc(CCN3CCN(c4nsc5ccccc45)CC3)c(Cl)cc2N1`, the Potency is 24.1 µM (active). `CN(Cc1cnc2nc(N)nc(N)c2n1)c1ccc(C(=O)N[C@@H](CCC(=O)O)C(=O)O)cc1`: the Potency is 19.1 µM (active). As for `COc1cc2nc(N3CCN(C(=O)c4ccco4)CC3)nc(N)c2cc1OC`, the Potency is 14.9 µM (active). Consider `O=c1c(O)c(-c2ccc(O)c(O)c2)oc2cc(O)cc(O)c12`, for which the Potency result was “inactive”.

Values taken from PubChem BioAssay (NCATS).
